# Compound activity deposited in PubChem BioAssay by National Center for Advancing Translational Sciences (NCATS).
# TRHR PAM – qHTS for Small Molecule Agonists and Allosteric Enhancers of Human TRH Receptor: Primary Screen for Enhancers; enhancement, % at 2 µM; Thyrotropin-releasing hormone receptor (Homo sapiens), P34981; 360,000 tested, 0.66% active; AID 493056, 2011; TRHR cells, fluo-8 calcium fluorescence, EC20 TRH enhancement; in the data active means enhancement above about 30%
#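 Enhancer read-out: after compound pinning and an initial kinetic agonist-mode read, an EC20 of TRH (10 nM final) was injected and fluo-8 calcium signal (Ex 480/Em 530) followed at 1 s/cycle for 100 cycles in TRHR-expressing cells.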
# TRPML1 inh – qHTS for Inhibitors of the Human Mucolipin Transient Receptor Potential 1 (TRPML1). TRPML1-inducible cells, Ca2+ dye fluorescence, FDSS; stronger effect = lower value; inhibition of EC80 agonist-evoked calcium signal. activity change, negative = inhibition, % (test concentration not listed). 390,000 tested, 0.02% active; in the data active means activity change below about -50%; inconclusive means between about -30% and that limit;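 further: stimulus is agonist 54-4 at its EC80 concentration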
# Target sequence (Q9GZU1 whole entry, looked up): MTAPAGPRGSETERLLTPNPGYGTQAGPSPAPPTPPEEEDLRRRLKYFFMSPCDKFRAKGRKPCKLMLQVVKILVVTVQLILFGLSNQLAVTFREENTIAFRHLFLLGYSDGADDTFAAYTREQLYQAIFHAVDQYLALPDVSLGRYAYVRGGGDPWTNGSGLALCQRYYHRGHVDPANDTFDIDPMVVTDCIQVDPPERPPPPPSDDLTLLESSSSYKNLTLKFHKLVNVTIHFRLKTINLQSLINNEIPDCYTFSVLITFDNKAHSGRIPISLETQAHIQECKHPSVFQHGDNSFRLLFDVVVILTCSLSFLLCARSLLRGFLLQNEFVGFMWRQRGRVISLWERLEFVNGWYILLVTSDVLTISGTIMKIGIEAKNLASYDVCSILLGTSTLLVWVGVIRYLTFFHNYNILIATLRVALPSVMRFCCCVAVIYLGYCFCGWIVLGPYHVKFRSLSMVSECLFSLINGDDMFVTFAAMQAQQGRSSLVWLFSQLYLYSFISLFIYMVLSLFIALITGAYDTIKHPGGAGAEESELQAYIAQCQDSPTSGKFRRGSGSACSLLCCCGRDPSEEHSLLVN
#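 TRPML1-DL cells, Tet-induced overnight (~16 h, 37 °C) at 1,500 cells/well, were loaded with Ca8 no-wash dye plus quencher for 45-90 min at room temperature. Compounds were pinned during FDSS kinetic reading; agonist 54-4 at EC80 (4 uM final) then added.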
# TRPML1 ag – qHTS for Agonists of the Human Mucolipin Transient Receptor Potential 1 (TRPML1); Mucolipin-1 (Homo sapiens), Q9GZU1; TRPML1-expressing cells, Ca2+ dye fluorescence, FDSS; activation, % (concentration not given with the values); 410,000 tested, 0.12% active; AID 624414, 2012; in the data active means activation above about 50%; inconclusive means mostly about 30% to 49%
#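 In this qHTS format, compounds were pin-transferred onto Ca8-dye-loaded TRPML1-DL cells induced with Tet overnight, and intracellular Ca2+ fluorescence was recorded kinetically for 110 s after a 10 s baseline. A subsequent 4uM final 54-4 (EC80) addition followed by a second 110 s read served as the antagonist phase.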
# TRHR ag – qHTS for Small Molecule Agonists and Allosteric Enhancers of Human TRH Receptor: Primary Screen for Agonists. Thyrotropin-releasing hormone receptor (Homo sapiens), P34981. activation, % at 2 µM. TRHR cells, calcium flux fluo-8, FDSS agonist mode. 360,000 tested, 0.18% active; in the data active means activation above about 30%
#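 Agonist-mode FDSS calcium read (Ex 480/Em 530, 1 s cycles) in 1536-well TRHR cells with fluo-8 dye, after 10-cycle baseline and 23 nL compound addition; TRH at EC20 (10 nM final) added afterwards for the enhancer phase.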
# TSG101-PTAP inh – qHTS Assay for Iinhibitors of HIV-1 Budding by Blocking the Interaction of PTAP/TSG101 | 340,000 tested, under 10 active | AID 493005, 2010 | Tumor susceptibility gene 101 protein (Homo sapiens), Q99816 | Fluorescence polarization, FITC-PTAP peptide / Tsg101 binding | Potency, µM (series often up to 115 µM), hits mostly inhibitors; active means well fitted inhibition curve with a large enough effect in the main read-out, with a control signal flat, not every such curve was filed as active; inconclusive means small, poorly fitted or top-dose-only effect, or effect the other way, or a change in a side signal; inactive means no such curve, though single readings can be large or run the other way
#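 Fluorescence anisotropy tracks displacement of a FITC-tagged PTAP peptide (50 nM) from the Tsg101 binding domain (10 uM), following a 20 min room-temperature incubation at pH 7.5.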
# Numbers stand for hits; i = inactive; ? = inconclusive; nt = no result given. Most compounds without a hit are left out; they make up all but 0.81% or so of the library.
SMILES,TRHR PAM,TRPML1 inh,TRPML1 ag,TRHR ag,TSG101-PTAP inh
Cc1cc(N2CCN(c3ccc(C(F)(F)F)cc3[N+](=O)[O-])CC2)c2ccccc2n1,35,i,i,i,i
Cc1ccc(NC(=O)COC(=O)c2ccccc2OCC(=O)Nc2ccc(Br)cc2)c(Br)c1,nt,nt,i,nt,nt
CCCCOc1ccc(C(=O)N/C(=C/C=C/c2ccccc2)C(=O)NC)cc1,i,i,i,i,i
Cc1ccc(C(=O)NC(=S)NNC(=O)c2ccccc2)cc1,i,i,69,31,i
CC1(C)CCN2CCC(C)(C)c3c(O)ccc1c32,i,i,?,34,?
O=C(Nc1ccc(Br)cc1F)c1cnn2c1NC(=C1CC1)C=C2C(F)F,nt,nt,i,nt,nt
COc1ccc(CCNc2ncnc3c2c(-c2ccccc2)cn3-c2ccc(Cl)cc2)cc1OC,i,i,77,i,nt
Cc1ccc2nc(/C(C#N)=C\c3ccc([N+](=O)[O-])o3)[nH]c2c1,i,?,i,i,i
COc1ccc(CN2CC[C@H]3C=CC[C@@H](C(=O)N4CCN(c5ccccc5)CC4)[C@H]3C2=O)cc1OC,nt,nt,i,nt,nt
CCN1C(Br)=CCc2ccccc21,nt,nt,i,nt,nt
COc1ccc(CN2CCN(CCCc3ccccc3)CC2)c(OC)c1,55,nt,nt,i,nt
COc1ccc(CCNc2ncnc3c2c(-c2ccccc2)cn3-c2ccc(F)cc2)cc1OC,i,i,64,i,nt
COC(=O)C1CCN(C(=O)COC(=O)c2ccc(=O)n(Cc3ccccc3)n2)CC1,i,i,i,i,i
Cn1cnc([N+](=O)[O-])c1S(=O)(=O)Oc1cccc2ccccc12,nt,i,i,nt,i
Cn1cnc([N+](=O)[O-])c1Oc1cccc2ccccc12,37,i,i,i,i
COc1ccccc1N1CCN(C(=O)CSc2nc3ccccc3nc2N2CCCCC2)CC1,i,i,i,i,i
O=C(OCc1ccccc1)C1CCCN1C(=O)c1cccs1 (configuration not stated),39,i,i,i,i
N=c1nc(-c2ccccc2)n(-c2ccccc2)s1,nt,nt,i,nt,nt
COc1ccc(N=Cc2c(OC)ccc3ccccc23)cc1,nt,i,i,nt,i
Cc1ccc(SCc2[nH]nc3c2C2(C(=O)Nc4ccc(F)cc42)C(C#N)=C(N)O3)cc1 (configuration not stated),i,i,i,i,i
CCOC1=C/C(=C/c2c(N)n3nc(S(=O)(=O)CC)sc3nc2=O)C=CC1=O,i,i,i,33,i
CCOC(=O)c1ccc(-n2c(CN3CCN(CCO)CC3)nc3ccc([N+](=O)[O-])cc3c2=O)cc1,37,i,i,i,i
CCC[C@H]1COCCS(=O)(=O)N1Cc1cccc(F)c1,nt,nt,i,nt,nt
COC(=O)c1ccc(NC(=O)c2nc(S(=O)(=O)Cc3ccccc3F)ncc2Cl)cc1,nt,nt,i,nt,nt
Cc1cc2ccc(Cl)nc2nc1C,nt,nt,i,nt,nt
SMILES,TRHR PAM,TRPML1 inh,TRPML1 ag,TRHR ag,TSG101-PTAP inh
COc1ccc(-n2ncc(C(C)NS(=O)(=O)c3cccs3)c2C)cc1 (configuration not stated),31,i,i,i,i
Cc1cnn(-c2cc(N/N=C/c3cccc(F)c3)ncn2)c1,36,i,i,i,i
CC(c1ccc(N(C)C)cc1)c1ccnc2ccccc12 (configuration not stated),nt,nt,i,nt,nt
CN1CCN(/C(=N\O)c2nonc2N)CC1,i,i,i,i,i
Cc1cccc(C(=O)NNC(=S)NC(=O)c2ccccc2)c1,nt,i,70,nt,i
CCc1cccc(NC(=O)COC(=O)c2ccccc2OCc2ccccc2Br)c1,nt,nt,i,nt,nt
Cc1cc(C)cc(Cn2ncc3c4sc(C)cc4n(C)c3c2=O)c1,i,nt,nt,i,nt
CC(C(=O)c1ccccc1)[n+]1ccc(Cl)c2ccc(Cl)cc21 (configuration not stated),nt,nt,i,nt,nt
O=[N+]([O-])c1cccc(-c2nn(-c3ccccc3)cc2CO)c1,i,i,i,i,i
CN(C)/[N+]([O-])=N/Oc1ccc([N+](=O)[O-])cc1C(F)(F)F,nt,i,i,nt,nt
CC(=O)NCCNC(=O)c1ccc2c(=O)n(CCc3ccccc3)c(=O)[nH]c2c1,i,i,i,i,nt
CCc1cccc(NC(=O)Cn2c(C(=O)OC)cc3occc32)c1,36,i,i,i,nt
Cc1cc2oc(C(=O)N(Cc3ccco3)Cc3ccccc3Cl)c(C)c2cc1C,41,i,i,i,nt
CC(=O)N1CCC(N(Cc2ccco2)C(=O)Nc2ccc(Br)cc2F)CC1,41,i,i,i,nt
COc1cc2ncnc(N3CCN(C(=O)Nc4ccc(Oc5ccccc5)cc4)CC3)c2cc1OC,nt,nt,i,nt,nt
Cc1cccc2cncc(OCc3nnc(SC(F)F)n3C)c12,41,i,i,i,i
COc1cccc(OC)c1-c1cc(CCCc2cc(-c3c(OC)cccc3OC)nc3ccccc23)c2ccccc2n1,nt,nt,i,nt,nt
Cc1ccc(C(=O)NNC(=S)NC(=O)c2ccc(Cl)cc2Cl)cc1,i,i,72,32,i
c1ccc(-c2cc(-c3nnco3)c3ccccc3n2)nc1,34,i,i,i,i
CN(C)C=Nc1c(Br)cc(Br)c2nonc12,i,i,62,141,?
Cc1cc2nc3s/c(=C/c4ccc(-c5ccccc5C(=O)O)o4)c(=O)n3c2cc1C,i,i,i,77,i
Cc1cnccc1/C=C/c1ccc(N)cc1,nt,nt,i,nt,nt
Cc1cc2nc(/C(C#N)=C\c3ccc(-c4ccccc4C(=O)O)o3)[nH]c2cc1C,i,i,i,39,?
Cc1cccc(C(=O)NNC(=S)NC(=O)c2cccs2)c1,i,i,66,i,i
O=C(NC(=S)NNC(=O)c1ccccc1O)c1ccccc1,i,i,i,i,i
SMILES,TRHR PAM,TRPML1 inh,TRPML1 ag,TRHR ag,TSG101-PTAP inh
C(=Nc1cnc2ccccc2c1)c1ccnc2ccccc12,nt,nt,i,nt,nt
O=S(=O)(c1ccc(Br)cc1)N1CCN(c2nc(-c3cccs3)nc3ccccc23)CC1,nt,nt,i,nt,nt
COc1cccc(CN2CCN(Cc3cccc(Oc4ccccc4)c3)CC2)c1OC,31,i,i,i,i
Cc1nc(Sc2nnnn2C2CC2)c2c(-c3ccccc3)csc2n1,nt,nt,i,nt,nt
CCCCN(C)CCNC(=O)Cn1ncc2c3ccccc3n(CCC)c2c1=O,31,i,i,i,nt
O=C(O)c1ccccc1C(=O)Nc1ccc(Nc2ccc([N+](=O)[O-])cc2[N+](=O)[O-])cc1,35,i,i,i,i
c1cncc(-c2nc(NCc3ccc4c(c3)OCO4)c3ccccc3n2)c1,32,i,i,i,i
Cc1ccccc1CN1Cc2cccc3c2[C@H](C=CC3)CC1=O,nt,nt,i,nt,nt
